# Experimental data as given in PubChem BioAssay AID463173 (ICCB-Longwood Screening Facility, Harvard Medical School, 2010).
# In all, about 52,000 compounds went through this assay and about 4,300 (8.3%) were called active. Cut-off read from the data, not from the text of the source: active = survival mostly below about 52% (no sharp cut-off); inactive = mostly above about 56%. For the sample, actives were picked, then their nearest neighbours and some compounds at random.
# Test system: DeltatarO mutant
# Experiment: growth inhibition of S. aureus wild type versus tarO mutant, primary screen, teichoic acid synthesis inhibitors, RN4220, OD600 (AID 463173)
# Settings: OD600, 18 h, active compounds read low, screened at 18.75 µg/mL (by protocol)
row,Compound,survival
1,Cc1oc(-c2cccc(Br)c2)nc1CSc1nc2ncccc2[nH]1,78% (inactive)
2,CCOC(=O)c1ccc(-c2ccc(/C=C(\C#N)C(=O)Nc3ccc(OCC)cc3)o2)cc1,60% (inactive)
3,Cc1ccc(C)c(S(=O)(=O)c2nnn3c2nc(Nc2ccc(C)c(C)c2)c2sccc23)c1,77% (inactive)
4,CC(C)(C)NC(=O)CCSc1nc(-c2ccc3c(c2)OCO3)cc(C(F)(F)F)n1,15% (active)
5,CCOc1ccc(/C=C/C(=O)Nc2sc3c(c2C(=O)OC)CCC3)cc1,75% (inactive)
6,COc1ccc(-c2ccc3c(N)c(C(=O)NCc4ccc(Cl)cc4)sc3n2)cc1,79% (inactive)
7,CCc1nn2c(=O)cc(COc3ccc(/C=C(\C#N)C(=O)Nc4ccc(F)cc4)cc3OC)nc2s1,106% (inactive)
8,CCc1nc2ccccc2n1CCCCOc1ccccc1C,0% (active)
9,CCOC(=O)c1c(C)[nH]c(C)c1S(=O)(=O)NCC(=O)N1CCN(c2ccccc2OC)CC1,102% (inactive)
10,COc1ccc(-c2nc3cc(C)ccn3c2NC(=O)c2ccc(F)cc2)cc1,37% (active)
11,CCN(CC)c1ccc(NC(=O)CCS(=O)(=O)c2cc3c(cc2Cl)NC(=O)CO3)c(C)c1,86% (inactive)
12,CC1CCc2c(sc3ncnc(NCCOCCO)c23)C1 (stereo not given),98% (inactive)
13,O=C(Cn1c(=O)sc2ccccc21)OCc1ccccc1,83% (inactive)
14,Cc1ccc(CNC(=O)CN2C(=O)CSc3c2c(C)nn3-c2ccccc2)cc1,89% (inactive)
15,COc1ccc(C(=O)NCc2ccc3c(c2)CCN3C(=O)c2ccc(Cl)cc2)c(OC)c1,94% (inactive)
16,Cc1ccc(C)c(N2CCN(S(=O)(=O)c3c(C)nc4sccn4c3=O)CC2)c1,92% (inactive)
17,O=C(CSc1oc(-c2ccc(F)cc2)nc1S(=O)(=O)c1ccc(Cl)cc1)c1ccccc1,45% (active)
18,Cc1nc2c3ccccc3nc(NNC(=O)CCC(=O)N3CCN(c4cccc(Cl)c4)CC3)n2n1,107% (inactive)
19,CCC(Cn1nnc2ccccc2c1=O)NC(=O)Nc1ccc(C)cc1C (stereo not given),44% (active)
20,CCc1ccc(C(=O)c2cn(CC(=O)Nc3ccc4c(c3)OCCO4)c3ccc(F)cc3c2=O)cc1,78% (inactive)

row,Compound,survival
1,O=C(Nc1ccccc1)c1ccc(F)cc1,76% (inactive)
2,O=C1CCSC2(C(=O)N(Cc3ccc(F)cc3)c3ccccc32)N1c1ccccc1 (stereo not given),78% (inactive)
3,CCN(CC)C(=O)c1sc(NC(=O)c2nc3ncccn3n2)c(C(=O)OC)c1C,137% (inactive)
4,Cc1ccc(-n2nc3ccc(NC(=O)c4cc5ccccc5o4)cc3n2)cc1,70% (inactive)
5,Cc1ccc(C)c(NC(=O)Cn2c(=O)n(Cc3ccco3)c(=O)c3ccc(C(=O)NC4CCCC4)cc32)c1,95% (inactive)
6,CC(C)c1ccc(NC(=O)N2c3ccccc3Sc3ccccc32)cc1,6% (active)
7,O=c1n(Cc2ccc(Cl)cc2)c2ccccc2c2nc(-c3ccccc3)nn12,95% (inactive)
8,CCOc1ccc(C2=NC(c3ccc(OC)cc3)=Nc3ccc(Cl)cc3N2)cc1,71% (inactive)
9,CCOc1ccc(-c2ccc(NS(=O)(=O)c3cc(C)ccc3OC)cc2)nn1,86% (inactive)
10,CC(C)CCNC(=O)C1CCN(C(=O)c2cc3sccc3n2Cc2ccc(Cl)cc2)CC1,40% (active)
11,COc1ccccc1NC(=O)Cn1nnc(C(=O)Nc2ccccc2Br)c1N,89% (inactive)
12,Cc1c(Cl)cccc1Nc1nn2c(=O)c3ccc(C(=O)N(C)Cc4ccccc4)cc3nc2s1,81% (inactive)
13,CCCN(CCC)C(=O)c1nn(C)c2c1CSc1ccc(C)cc1-2,92% (inactive)
14,CC(CCO)Nc1nc2c(c(=O)n(C)c(=O)n2C)n1Cc1ccc(Br)cc1 (stereo not given),140% (inactive)
15,O=C1CCCc2cc(S(=O)(=O)N3CCCC(C(=O)Nc4ccc(F)c(Cl)c4)C3)ccc2N1 (stereo not given),70% (inactive)
16,CCOc1ccc(OCC)c(NS(=O)(=O)c2c(C(=O)N3CCC(C)CC3)c(C)n(C)c2C)c1,8% (active)
17,CC(=O)N1CCN(c2ccccc2N)CC1,93% (inactive)
18,O=C(COC(=O)c1ccco1)Nc1cccc2ccccc12,97% (inactive)
19,O=C(Cn1nnc2sc3c(c2c1=O)CCCC3)Nc1ccc(F)c(Cl)c1,36% (active)
20,Cc1ccc(CNC(=O)c2sc3nc4n(c(=O)c3c2C)CCCC4)cc1,80% (inactive)

row,Compound,survival
1,CCCCCCSc1nnc2c(n1)OC(C)Nc1ccc(Br)cc1-2 (stereo not given),75% (inactive)
2,COc1ccc(CNC(=O)C(=O)Nc2cccc(C)c2C)cc1,61% (inactive)
3,Cc1ccc(Nc2c(-c3ccc(N4CCOCC4)cc3)nc3ncccn23)c(C)c1,80% (inactive)
4,CCc1ccccc1NC(=O)NCc1ccc2c(c1)CCN2C(=O)c1ccccc1,125% (inactive)
5,COc1ccc(Cl)cc1NS(=O)(=O)c1ccc2c(c1)NC(=O)CC(=O)N2,88% (inactive)
6,Cc1cc(C)cc(C(=O)Nc2c(C(=O)Nc3ccccc3F)oc3ccccc23)c1,80% (inactive)
7,CC1=C(C(=O)Nc2ccccc2)C(c2ccc(C(=O)O)cc2)n2nc(SCC(=O)c3ccc(C)cc3)nc2N1 (stereo not given),82% (inactive)
8,COc1cc(CNc2ccc3[nH]c(=O)[nH]c3c2)cc(Cl)c1OCc1ccccc1F,78% (inactive)
9,Clc1ccc(-c2ccc(CNCCSc3nnnn3-c3ccccc3)o2)cc1,52% (inactive)
10,COc1ccc(C(=O)CN2CCN(S(=O)(=O)c3ccc(C(C)C)cc3)CC2)cc1,81% (inactive)
11,CCc1ccccc1NC(=O)CSc1nc2c(c(=O)[nH]1)CN(Cc1ccccc1OC)CC2,75% (inactive)
12,Cc1ccc(C(=O)c2cn(Cc3ccccc3F)c3cc4c(cc3c2=O)OCCO4)cc1,82% (inactive)
13,CC(=O)N1CCc2cc(Br)cc(S(=O)(=O)NCCc3ccc(Cl)cc3)c21,45% (active)
14,COc1ccc(NC(=O)c2cc(S(=O)(=O)N3CCCCCC3)cn2C)c(OC)c1,80% (inactive)
15,Cc1cccc(C)c1Nc1c(-c2ccccn2)nc2ccc(Cl)cn12,135% (inactive)
16,NC(=O)c1ccc(-c2ccccc2)cc1C(N)=O,66% (active)
17,COc1ccc(NCc2cccn2-c2nnc(N3CCC(C)CC3)s2)c(OC)c1,73% (inactive)
18,COc1cccc(-c2noc(CCCC(=O)NCc3ccco3)n2)c1,109% (inactive)
19,CCn1c(=O)c2cc(C(=O)N(CCCOC(C)C)Cc3ccco3)sc2c2ccccc21,8% (active)
20,C=CCn1c(SCc2cccnc2)nnc1-c1ccncc1,88% (inactive)
